Laboratory results taken from the supplement of paper PMC6607015.
Structures can show the parent of a compound that is named as a salt.

Legend:
Settings in all cases: compound concentration in added solution (µM; 5 µl added to 20 µl cells): 10; 18 h
A431 [1] = experiment: LBPA endosome anti-LBPA integrated intensity (sum per cell), Z-score; higher = more LBPA staining
Method in brief: (§1)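 After 18 h on 5 µl of 10 µM compound solution in duplicate 384-well imaging plates, HeLa MZ or A431 cells, seeded at 3,500 per well in 20 µl, were fixed with 4% PFA. They were then labelled with 6C4 anti-LBPA antibody, filipin, propidium iodide and CellTracker green, and four 20× fields were recorded per well. Integrated LBPA or filipin intensity per cell, whole-cell or within LBPA endosomes, came from MetaXpress segmentation and was normalised to Z-scores in AcuityXpress.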

HeLa MZ [2] = experiment: as above
Method in brief: as §1

A431 [3] = experiment: whole-cell filipin (free cholesterol) integrated intensity, Z-score; higher = more cholesterol staining
Method in brief: as §1

HeLa MZ [4] = experiment: as above
Method in brief: as §1

A431 [5] = experiment: filipin (cholesterol) integrated intensity within LBPA endosomes, Z-score; higher = more cholesterol in LBPA endosomes
Method in brief: as §1

HeLa MZ [6] = experiment: as above
Method in brief: as §1

Compound | LBPA endosome anti-LBPA integrated intensity (z-score) (A431 [1]) | LBPA endosome anti-LBPA integrated intensity (z-score) (HeLa MZ [2]) | whole-cell filipin (z-score) (A431 [3]) | whole-cell filipin (z-score) (HeLa MZ [4]) | filipin (z-score) (A431 [5]) | filipin (z-score) (HeLa MZ [6])
C=C[C@H]1CN2CC[C@H]1C[C@@H]2[C@@H](O)c1ccnc2ccc(OC)cc12 [Quinidine hydrochloride monohydrate] | 0.635 | 0.796 | 0.722 | -0.0406 | 0.638 | 0.436
Clc1ccccc1CN1CCc2sccc2C1 [Ticlopidine hydrochloride] | -0.571 | -1.16 | -0.834 | -0.662 | -0.515 | -0.675
CN(C)C(=N)NC(=N)N [Metformin hydrochloride] | -0.525 | -0.838 | -0.902 | -0.3 | -0.437 | -0.498
C[C@]12CC[C@@H]3c4ccc(O)cc4CC[C@H]3[C@@H]1C[C@@H](O)[C@@H]2O [Estriol] | -0.219 | 0.135 | -0.24 | -0.552 | -0.367 | -0.397
CC(=O)[C@H]1CC[C@H]2[C@@H]3C=CC4=CC(=O)CC[C@@]4(C)[C@@H]3CC[C@]12C [Dydrogesterone] | 1.19 | 1.12 | 0.649 | 0.0624 | 0.655 | -0.0901
CN[C@@H]1[C@H](O[C@H]2[C@H](O[C@H]3[C@H](O)[C@@H](O)[C@H](N=C(N)N)[C@@H](O)[C@@H]3N=C(N)N)O[C@@H](C)[C@]2(O)C=O)O[C@@H](CO)[C@H](O)[C@H]1O [Streptomycin sulfate] | -0.673 | -1.38 | -0.979 | -0.78 | -0.577 | -0.576
O=C(c1ccc(OCCN2CCCCC2)cc1)c1c(-c2ccc(O)cc2)sc2cc(O)ccc12 [Raloxifene hydrochloride] | 2.74 | 1.35 | 1.48 | 2.28 | 3.61 | 5.61
Cc1ccsc1/C=C/C1=NCCCN1C [Morantel tartrate] | -0.53 | -0.0789 | -1.09 | -0.906 | -0.593 | -0.756
CC(Oc1ccccc1)C(=O)N[C@@H]1C(=O)N2[C@@H]1SC(C)(C)[C@@H]2C(=O)O (some centres not stated) [Phenethicillin potassium salt] | -0.589 | -1.24 | -0.612 | -0.336 | -0.493 | -0.525
O=C(NCCO[N+](=O)[O-])c1cccnc1 [Nicorandil] | -0.51 | -0.536 | -0.699 | -0.868 | -0.497 | -0.545
CCOC(=O)O[C@]1(C(=O)COC(=O)CC)CC[C@H]2[C@@H]3CCC4=CC(=O)C=C[C@]4(C)[C@H]3[C@@H](O)C[C@@]21C [Prednicarbate] | -0.408 | -0.375 | 0.46 | 0.0462 | -0.282 | -0.201
Cc1ccccc1N1C(=O)c2cc(S(N)(=O)=O)c(Cl)cc2NC1C (configuration not stated) [Metolazone] | -0.495 | -0.0744 | -0.881 | 0.441 | -0.436 | -0.348
C[n+]1ccccc1/C=N/O [Pralidoxime chloride] | -0.559 | -0.678 | -0.432 | -0.212 | -0.503 | -0.574
O=S(=O)(O)CCS [Mesna] | -0.366 | 0.0893 | -0.163 | 0.141 | -0.454 | -0.55
Cc1cc(NS(=O)(=O)c2ccc(N)cc2)no1 [Sulfamethoxazole] | -0.371 | -0.141 | -0.446 | -0.158 | -0.446 | -0.3
CCOc1ccc2c(c1)C(C)=CC(C)(C)N2 [Ethoxyquin] | -0.421 | 0.201 | -0.319 | -0.546 | -0.467 | -0.418
CCCCC1C(=O)N(c2ccccc2)N(c2ccc(O)cc2)C1=O (configuration not stated) [Oxyphenbutazone] | -0.518 | -0.9 | 0.131 | 0.127 | -0.41 | -0.527
CC(C[N+](C)(C)C)OC(N)=O (configuration not stated) [Bethanechol chloride] | -0.55 | -0.64 | -0.316 | -0.111 | -0.415 | -0.495
CC[C@H]1OC(=O)[C@H](C)[C@@H](O[C@H]2C[C@@](C)(OC)[C@@H](O)[C@H](C)O2)[C@H](C)[C@@H](O[C@@H]2O[C@H](C)C[C@H](N(C)C)[C@H]2O)[C@](C)(O)C[C@@H](C)CN(C)[C@H](C)[C@@H](O)[C@]1(C)O [Azithromycin] | 4.39 | 1.79 | 0.331 | 0.115 | 1.25 | 1.45
NC(=O)c1ccc[n+]([C@@H]2O[C@H](COP(=O)([O-])OP(=O)(O)OC[C@H]3O[C@@H](n4cnc5c(N)ncnc54)[C@H](O)[C@@H]3O)[C@@H](O)[C@H]2O)c1 [Nadide] | -0.373 | -0.766 | -0.714 | -0.46 | -0.413 | -0.768
O=C(CCNNC(=O)c1ccncc1)NCc1ccccc1 [Nialamide] | -0.371 | 0.29 | -0.078 | -0.132 | -0.403 | -0.566
CC1CCc2c(N3CCC(O)CC3)c(F)cc3c(=O)c(C(=O)O)cn1c23 (configuration not stated) [Nadifloxacin] | -0.419 | -1.21 | -0.24 | -0.254 | -0.402 | -0.471
O=C(Nc1cccc2c(=O)cc(-c3nnn[nH]3)oc12)c1ccc(OCCCCc2ccccc2)cc1 [Pranlukast] | -0.507 | -1.1 | -0.413 | -0.657 | -0.501 | -0.637
CC(=O)c1ccc(S(=O)(=O)NC(=O)NC2CCCCC2)cc1 [Acetohexamide] | -0.506 | -0.393 | -0.763 | -0.947 | -0.604 | -0.673

Compound | LBPA endosome anti-LBPA integrated intensity (z-score) (A431 [1]) | LBPA endosome anti-LBPA integrated intensity (z-score) (HeLa MZ [2]) | whole-cell filipin (z-score) (A431 [3]) | whole-cell filipin (z-score) (HeLa MZ [4]) | filipin (z-score) (A431 [5]) | filipin (z-score) (HeLa MZ [6])
CCCCN(CCCC)CCC(O)c1cc2c(Cl)cc(Cl)cc2c2cc(C(F)(F)F)ccc12 (configuration not stated) [Halofantrine hydrochloride] | 1.7 | -0.119 | 1.07 | -0.0402 | 1.04 | 0.413
C[C@@H]1C[C@H]2[C@@H]3C[C@H](F)C4=CC(=O)C=C[C@]4(C)[C@@]3(F)[C@@H](O)C[C@]2(C)[C@@]1(O)C(=O)CO [Flumethasone] | -0.341 | -0.862 | -0.0225 | 0.117 | -0.194 | -0.317
CN(C)CCOC(C)(c1ccccc1)c1ccccn1 (configuration not stated) [Doxylamine succinate] | -0.48 | 0.575 | -0.578 | -0.502 | -0.488 | -0.154
CN(C)C/C=C(/c1ccc(Br)cc1)c1cccnc1 [Zimelidine dihydrochloride monohydrate] | -0.281 | 0.0916 | -0.265 | -0.387 | 0.179 | 0.387
Cc1ncc([N+](=O)[O-])n1CC(C)O (configuration not stated) [Secnidazole] | -0.291 | -0.288 | -0.203 | -0.327 | -0.374 | -0.579
Cc1cc(CC(=O)O)n(C)c1C(=O)c1ccc(Cl)cc1 [Zomepirac sodium salt] | -0.359 | 0.635 | -0.277 | 0.00846 | -0.413 | -0.439
CS(=O)(=O)c1ccc([C@@H](O)[C@@H](CF)NC(=O)C(Cl)Cl)cc1 [Florfenicol] | -0.565 | -1.2 | -0.505 | -0.36 | -0.528 | -0.651
C/C=C(/C(=C/C)c1ccc(O)cc1)c1ccc(O)cc1 [Dienestrol] | -0.546 | -0.673 | -0.449 | -0.338 | -0.497 | -0.451
CC(=O)Oc1cc(C(F)(F)F)ccc1C(=O)O [Triflusal] | -0.556 | -0.553 | -0.393 | 0.0625 | -0.513 | -0.544
Nc1ccc(S(=O)(=O)Nc2nccs2)cc1 [Sulfathiazole] | -0.403 | -0.679 | -0.453 | 0.103 | -0.36 | -0.308
C#C[C@]1(O)CC[C@H]2[C@@H]3CCC4=CC(=O)CC[C@@H]4[C@H]3CC[C@@]21CC [Norgestrel-(-)-D] | -0.501 | -0.275 | -0.421 | -0.79 | -0.478 | -0.446
O=c1cc(-c2ccc(O)c(O)c2)oc2cc(O)cc(O)c12 [Luteolin] | -0.401 | 0.459 | -0.523 | -0.0366 | -0.468 | -0.425
COc1c(O[C@@H]2O[C@H](CO)[C@@H](O)[C@H](O)[C@H]2O)cc2c(c1OC)-c1ccc(SC)c(=O)cc1[C@@H](NC(C)=O)CC2 [Thiocolchicoside] | -0.551 | -0.233 | -0.589 | -0.789 | -0.477 | -0.471
CN1CCN(CCCN2c3ccccc3Sc3ccc(C(F)(F)F)cc32)CC1 [Trifluoperazine dihydrochloride] | 1.83 | -0.0806 | -0.826 | 0.153 | 2.06 | 3.01
NC(CO)C(=O)NNCc1ccc(O)c(O)c1O (configuration not stated) [Benserazide hydrochloride] | -0.379 | 0.144 | -0.376 | -0.254 | -0.42 | -0.5
C[C@]12CCC(=O)C=C1CC[C@@H]1[C@@H]2[C@@H](O)C[C@@]2(C)[C@H]1CC[C@]2(O)C(=O)CO [Hydrocortisone base] | -0.41 | -0.249 | -0.675 | -0.6 | -0.327 | -0.44
Clc1ccc(Nc2nnc(Cc3ccncc3)c3ccccc23)cc1 [Vatalanib] | -0.715 | -0.947 | -0.382 | -0.477 | -0.573 | -0.345
O=C(NCC1CCCCN1)c1cc(OCC(F)(F)F)ccc1OCC(F)(F)F (configuration not stated) [Flecainide acetate] | 0.848 | 1.72 | 1.08 | 0.76 | 0.948 | 0.836
O=C(O)Cc1cc(I)c(Oc2ccc(O)c(I)c2)c(I)c1 [Tiratricol, 3,3',5-triiodothyroacetic acid] | -0.369 | 0.145 | -0.472 | -0.883 | -0.548 | -0.66
COCCCOc1ccnc(C[S+]([O-])c2nc3ccccc3[nH]2)c1C (configuration not stated) [Rabeprazole Sodium salt] | -0.587 | -0.545 | 0.0453 | 1.99 | -0.44 | -0.189
Cc1ncc(CO)c(CO)c1O [Pyridoxine hydrochloride] | -0.469 | -0.56 | -0.385 | -0.528 | -0.475 | -0.596
CCOC(=O)[C@H](CCc1ccccc1)N[C@@H](C)C(=O)N1CCC[C@H]1C(=O)O [Enalapril maleate] | -0.644 | -2 | -1.09 | -0.795 | -0.578 | -0.713
Cc1cccc(N(C)C(=S)Oc2ccc3ccccc3c2)c1 [Tolnaftate] | 0.133 | 0.375 | -0.581 | -0.535 | -0.301 | -0.655
